PubChem BioAssay (NCI)
This is part of a sample that, as a whole, favours compounds with a hit. Of some 83,000 tested, about 20% had one in any assay.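 Percent growth is the endpoint: 0 to 100 indicates growth inhibition (40 means 60% inhibition), 0 means no net growth, and negative values indicate cell death.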 Active and inactive are the calls of the source. How the source made its calls: active means growth percent below 10; inactive means the rest.

Key:
Assay in all cases: NCI-60 one-dose screen, 48 h (100 = growth as untreated, 0 = no growth, -100 = all killed)
Conditions in all cases: 10 µM
HCT-15 colon = system: HCT-15 colon
HT29 colon = system: HT29 colon
SNB-75 CNS = system: SNB-75 CNS
SNB-19 CNS = system: SNB-19 CNS
U251 CNS = system: U251 CNS
PC-3 prostate = system: PC-3 prostate
SK-MEL-5 melanoma = system: SK-MEL-5 melanoma
UACC-62 melanoma = system: UACC-62 melanoma
LOX IMVI melanoma = system: LOX IMVI melanoma
SK-MEL-28 melanoma = system: SK-MEL-28 melanoma
SK-MEL-2 melanoma = system: SK-MEL-2 melanoma
UO-31 renal = system: UO-31 renal
TK-10 renal = system: TK-10 renal
ACHN renal = system: ACHN renal
A498 renal = system: A498 renal
CCRF-CEM leukemia = system: CCRF-CEM leukemia
SN12C renal = system: SN12C renal
CAKI-1 renal = system: CAKI-1 renal
MOLT-4 leukemia = system: MOLT-4 leukemia
EKVX NSCLC = system: EKVX NSCLC

Measured: growth

CC(C)C[C@H](NC(=O)Cn1cccc(CNC(=O)c2ccccc2)c1=O)B(O)O
inactive: HCT-15 colon 64.7% | SNB-19 CNS 34.1% | U251 CNS 17.2% | PC-3 prostate 35.8% | SK-MEL-28 melanoma 19.4% | UO-31 renal 50.9% | TK-10 renal 16.8% | ACHN renal 24.5%
active: HT29 colon -0.24% | SNB-75 CNS -4.6% | SK-MEL-5 melanoma -34.3% | UACC-62 melanoma -17.1% | LOX IMVI melanoma -60.4% | SK-MEL-2 melanoma 7.34% | A498 renal -12.2% | CCRF-CEM leukemia 2.66%

O=[N+]([O-])c1ccc(/C(=C/c2ccccc2)[n+]2ccccc2)cc1
inactive: HCT-15 colon 104% | HT29 colon 106% | SNB-75 CNS 98.7% | SNB-19 CNS 103% | U251 CNS 94.3% | PC-3 prostate 99% | SK-MEL-5 melanoma 103% | UACC-62 melanoma 100% | LOX IMVI melanoma 105% | SK-MEL-28 melanoma 105% | SK-MEL-2 melanoma 125% | SN12C renal 101% | UO-31 renal 100% | TK-10 renal 114% | ACHN renal 107% | CAKI-1 renal 111% | A498 renal 101% | CCRF-CEM leukemia 89.9% | MOLT-4 leukemia 105%

Cc1cc(CSc2ccccc2C(=O)N2CC=C(c3ccccc3)CC2)on1
inactive: HCT-15 colon 95.2% | HT29 colon 84.2% | SNB-75 CNS 90.3% | SNB-19 CNS 104% | U251 CNS 98.7% | PC-3 prostate 82.9% | SK-MEL-5 melanoma 97.5% | UACC-62 melanoma 90.4% | LOX IMVI melanoma 92.1% | SK-MEL-28 melanoma 98.1% | SK-MEL-2 melanoma 94.1% | EKVX NSCLC 90.7% | UO-31 renal 88.1% | TK-10 renal 96.9% | ACHN renal 91.6% | CAKI-1 renal 86.3% | A498 renal 98.4% | MOLT-4 leukemia 91.6%

Cc1c[nH]c(=O)n(Cc2nnc(CCC(=O)c3nc4ccccc4[nH]3)o2)c1=O
inactive: HCT-15 colon 65.3% | SNB-19 CNS 33.2% | U251 CNS 16.6% | PC-3 prostate 19.3% | SK-MEL-5 melanoma 13.2% | UACC-62 melanoma 41% | LOX IMVI melanoma 35.6% | SK-MEL-28 melanoma 40.9% | SK-MEL-2 melanoma 25.2% | EKVX NSCLC 54.9% | UO-31 renal 44.2% | TK-10 renal 64.1% | ACHN renal 61.1% | CAKI-1 renal 63.5% | A498 renal 11.5%
active: HT29 colon 8.43% | SNB-75 CNS -33% | MOLT-4 leukemia 9.42%
